Experimental data as given in PubChem BioAssay AID1159580 (chemical genetic matrix, 2015).
About 2,000 (36%) of roughly 5,500 compounds were called active. Another 18% or so got no clear call; they are omitted. No stated cut-off is given here; in the data, active means normalized growth mostly below about 0.91 (no sharp cut-off); inconclusive means no clear call, values can overlap the other calls; inactive means mostly above about 0.92. Some of the results follow.

Test: chemical genetic growth profiling, strain panel (AID 1159580);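 further: tested at 20 µM; growth read once vehicle control cultures reached saturation at 30 °C; 1 = growth at the plate median or of vehicle wells; lower values mean less growth of the strain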
Conditions: growth OD

Measured: normalized growth

CSc1nc(NC(C)C)nc(NC(C)C)n1
inactive: S. cerevisiae deletion strains, locus YJR075W, strain HOC1, active compounds read low 1.02 | S. cerevisiae deletion strains, locus YKL009W, strain mrt4, active compounds read low 1.03 | S. cerevisiae deletion strains, locus YKL068W, active compounds read low 1 | S. cerevisiae deletion strains, locus YKL085W, strain MDH1 (second series), active compounds read low 1.01 | S. cerevisiae deletion strains, locus YKL085W, strain MDH1, active compounds read low 1.01 | S. cerevisiae deletion strains, locus YKL160W, strain elf1, active compounds read low 0.979 | S. cerevisiae deletion strains, locus YKL190W, strain CNB1, active compounds read low 1.02 | S. cerevisiae deletion strains, locus YKR001C, strain vps1, active compounds read low 1.03 | S. cerevisiae deletion strains, locus YKR026C, strain gcn3, active compounds read low 0.973 | S. cerevisiae deletion strains, locus YKR091W, strain srl3, active compounds read low 0.973 | S. cerevisiae deletion strains, locus YLL001W, strain dnm1, active compounds read low 0.979 | S. cerevisiae deletion strains, locus YLL026W, active compounds read low 0.975 | S. cerevisiae deletion strains, locus YLL041C, strain sdh2, active compounds read low 0.983 | S. cerevisiae deletion strains, locus YLR027C, strain aat2, active compounds read low 0.967 | S. cerevisiae deletion strains, locus YLR039C, strain RIC1, active compounds read low 0.987 | S. cerevisiae deletion strains, locus YLR058C, strain SHM2, active compounds read low 1.01 | S. cerevisiae deletion strains, locus YLR102C, strain apc9, active compounds read low 1 | S. cerevisiae deletion strains, locus YLR113W, strain HOG1, active compounds read low 0.993 | S. cerevisiae deletion strains, locus YLR221C, strain rsa3, active compounds read low 0.971 | S. cerevisiae deletion strains, locus YLR258W, strain gsy2, active compounds read low 0.964 | S. cerevisiae deletion strains, locus YLR262C, strain YPT6, active compounds read low 1.03 | S. cerevisiae deletion strains, locus YLR268W, strain sec22, active compounds read low 1.01 | S. cerevisiae deletion strains, locus YLR320W, strain mms22, active compounds read low 0.961 | S. cerevisiae deletion strains, locus YLR330W, strain CHS5, active compounds read low 1.01 | S. cerevisiae deletion strains, locus YLR342W, strain FKS1 (second series), active compounds read low 0.974 | S. cerevisiae deletion strains, locus YLR342W, strain FKS1, active compounds read low 0.958 | S. cerevisiae deletion strains, locus YLR357W, strain rsc2, active compounds read low 0.923 | S. cerevisiae deletion strains, locus YLR370C, strain arc18, active compounds read low 0.969 | S. cerevisiae deletion strains, locus YLR371W, strain rom2, active compounds read low 0.999 | S. cerevisiae deletion strains, locus YLR384C, strain iki3, active compounds read low 0.972 | S. cerevisiae deletion strains, locus YLR418C, strain cdc73, active compounds read low 1.04 | S. cerevisiae deletion strains, locus YML016C, strain PPZ1, active compounds read low 0.989 | S. cerevisiae deletion strains, locus YML032C, strain rad52, active compounds read low 1.03 | S. cerevisiae deletion strains, locus YML120C, strain ndi1, active compounds read low 0.966 | S. cerevisiae deletion strains, locus YML124C, strain tub3, active compounds read low 1.02 | S. cerevisiae deletion strains, locus YMR058W, strain fet3, active compounds read low 0.97 | S. cerevisiae deletion strains, locus YMR078C, strain ctf18, active compounds read low 1.02 | S. cerevisiae deletion strains, locus YMR125W, strain sto1, active compounds read low 0.958 | S. cerevisiae deletion strains, locus YMR129W, active compounds read low 0.973 | S. cerevisiae deletion strains, locus YMR205C, strain PFK2, active compounds read low 0.944 | S. cerevisiae deletion strains, locus YMR223W, strain ubp8, active compounds read low 1.01 | S. cerevisiae deletion strains, locus YMR231W, strain pep5, active compounds read low 0.973 | S. cerevisiae deletion strains, locus YMR263W, strain SAP30, active compounds read low 1.02 | S. cerevisiae deletion strains, locus YMR307W, strain GAS1, active compounds read low 1.05 | S. cerevisiae deletion strains, locus YNL067W, strain RPL9B, active compounds read low 0.999 | S. cerevisiae deletion strains, locus YNL071W, strain lat1, active compounds read low 0.978 | S. cerevisiae deletion strains, locus YNL128W, strain TEP1, active compounds read low 1.01 | S. cerevisiae deletion strains, locus YNL153C, strain GIM3, active compounds read low 1 | S. cerevisiae deletion strains, locus YNL183C, strain NPR1, active compounds read low 0.969 | S. cerevisiae deletion strains, locus YNL209W, strain ssb2, active compounds read low 0.987 | S. cerevisiae deletion strains, locus YNL233W, strain BNI4, active compounds read low 1.02 | S. cerevisiae deletion strains, locus YNL248C, strain rpa49, active compounds read low 0.979 | S. cerevisiae deletion strains, locus YNL250W, strain rad50, active compounds read low 1.01 | S. cerevisiae deletion strains, locus YNL271C, strain bni1, active compounds read low 1.01 | S. cerevisiae deletion strains, locus YNL298W, strain CLA4, active compounds read low 1 | S. cerevisiae deletion strains, locus YNL307C, strain MCK1, active compounds read low 1.01 | S. cerevisiae deletion strains, locus YNL322C, strain KRE1 (second series), active compounds read low 0.962 | S. cerevisiae deletion strains, locus YNL322C, strain KRE1, active compounds read low 1.01 | S. cerevisiae deletion strains, locus YNR049C, strain mso1, active compounds read low 0.953 | S. cerevisiae deletion strains, locus YNR052C, strain pop2, active compounds read low 1.02 | S. cerevisiae deletion strains, locus YOL006C, strain TOP1, active compounds read low 1.02 | S. cerevisiae deletion strains, locus YOL012C, strain htz1 0.96 | S. cerevisiae deletion strains, locus YOL147C, strain pex11, active compounds read low 1.02 | S. cerevisiae deletion strains, locus YOR001W, strain rrp6, active compounds read low 0.98 | S. cerevisiae deletion strains, locus YOR061W, strain CKA2, active compounds read low 1 | S. cerevisiae deletion strains, locus YOR069W, strain VPS5, active compounds read low 1.01 | S. cerevisiae deletion strains, locus YOR070C, strain gyp1, active compounds read low 0.962 | S. cerevisiae deletion strains, locus YOR080W, strain dia2, active compounds read low 0.963 | S. cerevisiae deletion strains, locus YOR083W, strain WHI5, active compounds read low 0.969 | S. cerevisiae deletion strains, locus YOR106W, strain vam3, active compounds read low 0.956 | S. cerevisiae deletion strains, locus YOR136W, strain idh2, active compounds read low 1.03 | S. cerevisiae deletion strains, locus YOR144C, strain elg1, active compounds read low 1.01 | S. cerevisiae deletion strains, locus YOR184W, strain ser1, active compounds read low 1.03 | S. cerevisiae deletion strains, locus YOR231W, strain MKK1, active compounds read low 1.03 | S. cerevisiae deletion strains, locus YOR265W, strain rbl2, active compounds read low 0.962 | S. cerevisiae deletion strains, locus YOR270C, strain vph1, active compounds read low 0.934 | S. cerevisiae deletion strains, locus YOR290C, strain snf2, active compounds read low 0.95 | S. cerevisiae deletion strains, locus YOR316C, strain cot1, active compounds read low 1.01 | S. cerevisiae deletion strains, locus YPL051W, strain arl3, active compounds read low 0.963 | S. cerevisiae deletion strains, locus YPL055C, strain LGE1, active compounds read low 1.04 | S. cerevisiae deletion strains, locus YPL078C, strain atp4, active compounds read low 0.969 | S. cerevisiae deletion strains, locus YPL106C, strain sse1, active compounds read low 0.986 | S. cerevisiae deletion strains, locus YPL240C, strain hsp82, active compounds read low 0.966 | S. cerevisiae deletion strains, locus YPL241C, strain CIN2, active compounds read low 1.01 | S. cerevisiae deletion strains, locus YPL256C, strain CLN2, active compounds read low 1.04 | S. cerevisiae deletion strains, locus YPR119W, strain clb2, active compounds read low 1.02 | S. cerevisiae deletion strains, locus YPR141C, strain kar3, active compounds read low 1.02 | S. cerevisiae deletion strains, locus YPR163C, strain tif3, active compounds read low 1.02 | S. cerevisiae deletion strains, locus YPR167C, strain met16, active compounds read low 1.01 | S. cerevisiae deletion strains, strain wtn01, active compounds read low 1.01 | S. cerevisiae strains, strain wild type, active compounds read low 1.01
active: S. cerevisiae deletion strains, locus YLR262C, strain YPT6 (second series), active compounds read low 0.856
